TRPM1 prom inh: reduces MITF-dependent TRPM1 promoter luciferase signal; SK-MEL-5 TRPM1 promoter luciferase, 24 h; inhibition, % at 12.5 µM; 330,000 compounds, 0.83% hits;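 active = mean inhibition across replicates of 60% or more, whatever share of single replicates reaches that level; inconclusive = some that reach 60%, reason not given; inactive = mean inhibition across replicates below 60%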
Peg3 promoter: Peg3 promoter activity inhibition; HeLa PEG-Prom luciferase reporter, luminescence, overnight; inhibition, % at 20 µM; 360,000 compounds, 1.7% hits; AID 588405;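 active = inhibition of at least 50% at 20 µM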
KKLEB cytotox: reduces viability of KKLEB cystic fibrosis airway cells; KKLEB CF airway cells viability, ATPlite luminescence, overnight; stronger effect = lower value; cells stimulated with P. aeruginosa culture filtrate; activity change (cytotoxicity), % at 5 µM; 360,000 compounds, 0.36% hits;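 active = corrected activity change at or below -50% at 5 µM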
CF NFkB block: blocks PAF-induced NF-kB reporter in cystic fibrosis cells | inhibition, % at 5 µM | KKLEB NF-kB-GFP reporter, GFP fluorescence overnight | AID 588850 | 360,000 compounds, 0.86% hits;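 active = at least 50% inhibition at 5 µM, scaled per plate between neutral and stimulator controls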;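 note: PAF is a Pseudomonas aeruginosa culture filtrate used as stimulus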
Shn3 inh set2: inhibitors of Schnurri-3 3'UTR reporter in osteoblasts | Clone20 osteoblast Shn3 3'UTR firefly luciferase, 24 h | inhibition, % at 12.5 µM | 360,000 compounds, 0.52% hits | AID 588674;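 active = mean inhibition of at least 75% with every replicate also reaching 75%; inconclusive = mean inhibition at least 75% but some replicate below; inactive = mean inhibition below 75%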
HIF-2a inh: blocks HIF-2a reporter activity. 786-0 RCC cells HIF-2a reporter, luciferase luminescence, overnight. inhibition, % at 18.8 µM. 360,000 compounds, 0.72% hits. AID 624352;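 active = inhibition of the luminescence signal of 40% or more relative to plate controls, in a single-dose primary screen at 18.75 µM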
Mdm2-MdmX confirm: Mdm2/MdmX (human) interaction inhibition, confirmed. AID 504601. 740 compounds, 99% hits. shares compounds with HIF-2a inh. SaOS-2 split-luciferase Mdm2/MdmX complementation, luminescence. inhibition, % at 8 µM;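 active = mean inhibition of the luminescence signal across two replicates at or above 26 percent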
HIF-2a inh conf: confirmation of HIF-2a inhibitors; shares compounds with HIF-2a inh; 786-0 RCC cells, HIF-2a luciferase reporter luminescence, overnight; inhibition, % at 18.8 µM; 1,800 compounds, 56% hits; AID 651580;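 active = mean inhibition across four replicates of at least 40 percent at the single tested concentration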
HIF-1a cs: counter-screen for HIF-2a inhibitors: HIF-1a inhibition in MiaPaCa-2 cells; 1,800 compounds, 72% hits; inhibition, % at 18.8 µM; MiaPaCa-2 HIF-1a luciferase reporter, desferoxamine, overnight; shares compounds with HIF-2a inh;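 active = mean inhibition of the reporter signal across four replicates at the single tested dose of 50% or more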
A number is an active result; n = inactive; u = inconclusive; x = no result given. Hits are enriched below; roughly 2.7% of the tested compounds scored in any of these assays.

SMILES	TRPM1 prom inh	Peg3 promoter	KKLEB cytotox	CF NFkB block	Shn3 inh set2	HIF-2a inh	Mdm2-MdmX confirm	HIF-2a inh conf	HIF-1a cs
CC(Cc1nnc(SCC(=O)O)n1N)c1ccccc1 (centres undefined)	n	n	n	n	n	n	x	x	x
COCCn1ccc2c(OCC(=O)NCCc3ccccc3)cccc2c1=O	n	n	n	n	n	n	x	x	x
CC(=NNC(=S)Nc1ccccc1)c1ccccn1	x	n	n	n	n	71	x	n	n
COc1ccc(C2=Nn3c(nnc3-c3ccccc3OC)SC2)cc1OC	n	n	n	53	n	43	x	n	n
CC[N+]1(C)CCC(O)(/C=C/c2ccccc2)C(C(=O)/C=C/c2ccccc2)C1 (centres undefined)	66.5	96.5	n	n	98.9	89.9	x	45.8	103.0
COc1ccc(/C=C/C(=O)c2cc(F)ccc2OC(=O)c2ccccc2)cc1OC	u	n	n	53	n	44	x	n	n
Cc1ccc(NC(=O)CSCC(=O)Nc2ccccc2N2CCCCC2)cc1	n	n	n	n	n	n	x	x	x
CCc1ccc2nc(N(CCCN(C)C)C(=O)c3ccc(S(=O)(=O)N4CCc5ccccc5C4)cc3)sc2c1	n	n	-98	67	n	68	x	n	n
CC(C)N(CCNC(=O)COc1ccc2oc3c(c2c1)CCCC3)C(C)C	n	n	n	n	n	n	x	x	x
CC[C@]1(C(=O)OC)[C@H]2C(=O)N(Cc3ccccc3)C(=O)[C@H]2[C@H]2CN=C(SCc3ccc(C)cc3)N21	n	n	n	n	n	n	97	x	x
Cc1ccc(CS(=O)(=O)c2ncc(Cl)c(C(=O)Nc3ccc(OC(F)F)cc3)n2)cc1	81.5	106.1	-99.6	94.4	94.3	92.7	103.2	x	x
CCC1CCC2(CC1)NNC(=S)NN2	n	n	n	n	n	55	x	69	87
CCOC(=O)c1c(NC(C)=O)sc2c(OCCN(CC)CC)c(Br)ccc12	n	n	n	n	n	n	x	x	x
O=C(NC1CCCC1)c1cccc(S(=O)(=O)N2CCOCC2)c1	n	n	n	n	n	n	x	x	x
CN(c1ccccc1)S(=O)(=O)c1ccc(NC(=O)c2nc(S(C)(=O)=O)ncc2Cl)cc1	100	111	n	108	99	65	103	99	94
Cc1ccc(NS(=O)(=O)c2ccc3c(c2)n(C)c(=O)n3C)cc1C	n	n	n	n	n	n	x	x	x
CC(CN1CCC(n2nccc2NC(=O)CCCc2ccccc2)CC1)c1ccccc1 (centres undefined)	n	n	n	n	n	n	x	x	x
Cc1nnc(NC(=O)c2nc(S(=O)(=O)Cc3ccccc3C)ncc2Cl)s1	80	106	-92	99	96	91	103	n	105
CC1CCC(C(C)C)C(OC(=O)Cn2c(-c3ccc(Cl)cc3)[n+](C)c3ccccc32)C1 (centres undefined)	90	76	-58	56	n	n	100	x	x
COC(=O)COc1ccc(S(=O)(=O)NCCC2=CCCCC2)cc1Cl	n	n	n	n	n	57	x	n	n
COc1ccc2ccccc2c1/C=N/NC(=S)Nc1cc(S(=O)(=O)N2CCOCC2)ccc1N1CCOCC1	n	n	n	n	n	n	x	x	x
O=C(CN(Cc1ccccc1F)C(=O)c1csnn1)NCc1ccc2c(c1)OCO2	n	n	n	n	n	n	x	x	x
O=C(/C=C/c1ccc(F)cc1)c1ccccc1Br	n	103.9	n	56.7	n	59.1	x	43.1	105.8
O=C(CCl)Nc1cc2[nH]c(=O)[nH]c2cc1Br	n	87.5	n	n	n	n	103.5	x	x
Cn1c(=O)c2ccccc2n(Cc2ccccc2Cl)c1=O	n	n	n	n	n	n	x	x	x
CS(=O)(=O)c1ccc(Cl)c(NC(=O)c2cccc(-n3cnnn3)c2)c1	n	n	n	n	n	51	x	n	n
O=C(CCNS(=O)(=O)c1ccccc1C(F)(F)F)NCCCc1ccccc1	n	n	n	n	n	n	x	x	x

Source: PubChem
